Measured values from PubChem BioAssay.
Several values for one entry are separate records, joined by “and”; a condition that tells them apart may be missing. Identical values can stand only once. Activity calls are given as the source filed them.

Tests used:
[1] = test system: PRMT1 (protein arginine N-methyltransferase 1); assay: PRMT1 binders on small-molecule microarrays, primary screen, biochemical, small-molecule microarray, 635 nm fluorescence (AID 1088); settings: small-molecule microarray binding, higher = more signal;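 further: binding of Prmt1 protein to compounds spotted on small-molecule microarray slides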
[2] = yeast growth modulation, basal conditions, primary screen, YJM789 clinical isolate, OD600, 24 h (AID 1089);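 further: growth of clinical yeast isolate S. cerevisiae YJM 789 seeded 1000 cells per well; test concentration not given here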; settings: S. cerevisiae YJM789 growth, higher = more signal, called active from +8 up or from −8 down
[3] = fission yeast growth modulation, primary screen, strain 972, OD600, 24 h, no modulator (AID 1090);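 further: basal condition with compound alone and no growth modifier present; test concentration not given here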; settings: S. pombe 972 growth, higher = more signal, called active from +8 up or from −8 down
[4] = S. cerevisiae growth modulation with rapamycin, primary screen, strain BY4716, OD600, 96 h (AID 1091); settings: higher = more signal, called active from +8 up or from −8 down; further: test concentration not given here
[5] = target: Torsin-1A-interacting protein 2 (Homo sapiens) (UniProt Q8NFQ8); assay: LULL1 binders on small-molecule microarray, primary screen, cell lysate, human LULL1 lysate, 635/667 nm fluorescence (AID 1092); settings: hLULL1 lysate binding, 635 nm fluorescence, higher = more signal;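 further: probe is lysate of COS7 cells overexpressing human LULL1; score merges per-feature 667 nm fluorescence with signal-to-noise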
Torsin-1A-interacting protein 2 (Homo sapiens), sequence (Q8NFQ8 whole entry, looked up): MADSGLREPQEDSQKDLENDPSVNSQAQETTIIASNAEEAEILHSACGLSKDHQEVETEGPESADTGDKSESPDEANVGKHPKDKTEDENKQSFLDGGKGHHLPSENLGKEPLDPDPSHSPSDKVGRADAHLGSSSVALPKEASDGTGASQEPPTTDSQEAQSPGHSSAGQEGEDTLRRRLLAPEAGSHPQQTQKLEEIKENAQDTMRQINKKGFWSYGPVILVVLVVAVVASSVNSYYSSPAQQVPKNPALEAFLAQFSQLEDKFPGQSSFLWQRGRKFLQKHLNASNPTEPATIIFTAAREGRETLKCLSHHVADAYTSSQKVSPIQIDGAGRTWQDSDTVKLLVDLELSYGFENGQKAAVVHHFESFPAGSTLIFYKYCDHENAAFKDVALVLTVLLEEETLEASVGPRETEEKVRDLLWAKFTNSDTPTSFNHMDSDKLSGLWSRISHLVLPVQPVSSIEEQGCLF

[6] = E. coli growth modulation, two-sided OD650, primary screen, E. coli filamentation project, strain DRC41, 24 h (AID 1093); settings: OD650, 24 h, higher = more signal, called active from +8 up or from −8 down;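 further: MC1000 strain lacking acrAB efflux and sulA so SOS filamentation is blocked; test concentration not given here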
[7] = small-molecule microarray binders of probe aLefty2, primary screen, biochemical, biotinylated probe, 635/667 nm fluorescence (AID 1094); settings: higher = more signal;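 further: score merges spot fluorescence near 667 nm with spot signal-to-noise ratio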
[8] = test system: Noggin (protein binding on small-molecule microarray); assay: Noggin binders on small-molecule microarray, primary screen, biochemical, 635/667 nm fluorescence (AID 1095); settings: 635 nm fluorescence, higher = more signal;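 further: score merges 667 nm feature fluorescence with signal to noise over triplicate slides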
[9] = target: Neurogenic locus notch homolog protein 3 (Homo sapiens) (UniProt Q9UM47); assay: NOTCH3 binders on small-molecule microarray, primary screen, biochemical, 635/667 nm fluorescence (AID 1096); settings: NOTCH3 binding, 635 nm fluorescence, higher = more signal
Neurogenic locus notch homolog protein 3 (Homo sapiens), sequence (Q9UM47 whole entry, looked up): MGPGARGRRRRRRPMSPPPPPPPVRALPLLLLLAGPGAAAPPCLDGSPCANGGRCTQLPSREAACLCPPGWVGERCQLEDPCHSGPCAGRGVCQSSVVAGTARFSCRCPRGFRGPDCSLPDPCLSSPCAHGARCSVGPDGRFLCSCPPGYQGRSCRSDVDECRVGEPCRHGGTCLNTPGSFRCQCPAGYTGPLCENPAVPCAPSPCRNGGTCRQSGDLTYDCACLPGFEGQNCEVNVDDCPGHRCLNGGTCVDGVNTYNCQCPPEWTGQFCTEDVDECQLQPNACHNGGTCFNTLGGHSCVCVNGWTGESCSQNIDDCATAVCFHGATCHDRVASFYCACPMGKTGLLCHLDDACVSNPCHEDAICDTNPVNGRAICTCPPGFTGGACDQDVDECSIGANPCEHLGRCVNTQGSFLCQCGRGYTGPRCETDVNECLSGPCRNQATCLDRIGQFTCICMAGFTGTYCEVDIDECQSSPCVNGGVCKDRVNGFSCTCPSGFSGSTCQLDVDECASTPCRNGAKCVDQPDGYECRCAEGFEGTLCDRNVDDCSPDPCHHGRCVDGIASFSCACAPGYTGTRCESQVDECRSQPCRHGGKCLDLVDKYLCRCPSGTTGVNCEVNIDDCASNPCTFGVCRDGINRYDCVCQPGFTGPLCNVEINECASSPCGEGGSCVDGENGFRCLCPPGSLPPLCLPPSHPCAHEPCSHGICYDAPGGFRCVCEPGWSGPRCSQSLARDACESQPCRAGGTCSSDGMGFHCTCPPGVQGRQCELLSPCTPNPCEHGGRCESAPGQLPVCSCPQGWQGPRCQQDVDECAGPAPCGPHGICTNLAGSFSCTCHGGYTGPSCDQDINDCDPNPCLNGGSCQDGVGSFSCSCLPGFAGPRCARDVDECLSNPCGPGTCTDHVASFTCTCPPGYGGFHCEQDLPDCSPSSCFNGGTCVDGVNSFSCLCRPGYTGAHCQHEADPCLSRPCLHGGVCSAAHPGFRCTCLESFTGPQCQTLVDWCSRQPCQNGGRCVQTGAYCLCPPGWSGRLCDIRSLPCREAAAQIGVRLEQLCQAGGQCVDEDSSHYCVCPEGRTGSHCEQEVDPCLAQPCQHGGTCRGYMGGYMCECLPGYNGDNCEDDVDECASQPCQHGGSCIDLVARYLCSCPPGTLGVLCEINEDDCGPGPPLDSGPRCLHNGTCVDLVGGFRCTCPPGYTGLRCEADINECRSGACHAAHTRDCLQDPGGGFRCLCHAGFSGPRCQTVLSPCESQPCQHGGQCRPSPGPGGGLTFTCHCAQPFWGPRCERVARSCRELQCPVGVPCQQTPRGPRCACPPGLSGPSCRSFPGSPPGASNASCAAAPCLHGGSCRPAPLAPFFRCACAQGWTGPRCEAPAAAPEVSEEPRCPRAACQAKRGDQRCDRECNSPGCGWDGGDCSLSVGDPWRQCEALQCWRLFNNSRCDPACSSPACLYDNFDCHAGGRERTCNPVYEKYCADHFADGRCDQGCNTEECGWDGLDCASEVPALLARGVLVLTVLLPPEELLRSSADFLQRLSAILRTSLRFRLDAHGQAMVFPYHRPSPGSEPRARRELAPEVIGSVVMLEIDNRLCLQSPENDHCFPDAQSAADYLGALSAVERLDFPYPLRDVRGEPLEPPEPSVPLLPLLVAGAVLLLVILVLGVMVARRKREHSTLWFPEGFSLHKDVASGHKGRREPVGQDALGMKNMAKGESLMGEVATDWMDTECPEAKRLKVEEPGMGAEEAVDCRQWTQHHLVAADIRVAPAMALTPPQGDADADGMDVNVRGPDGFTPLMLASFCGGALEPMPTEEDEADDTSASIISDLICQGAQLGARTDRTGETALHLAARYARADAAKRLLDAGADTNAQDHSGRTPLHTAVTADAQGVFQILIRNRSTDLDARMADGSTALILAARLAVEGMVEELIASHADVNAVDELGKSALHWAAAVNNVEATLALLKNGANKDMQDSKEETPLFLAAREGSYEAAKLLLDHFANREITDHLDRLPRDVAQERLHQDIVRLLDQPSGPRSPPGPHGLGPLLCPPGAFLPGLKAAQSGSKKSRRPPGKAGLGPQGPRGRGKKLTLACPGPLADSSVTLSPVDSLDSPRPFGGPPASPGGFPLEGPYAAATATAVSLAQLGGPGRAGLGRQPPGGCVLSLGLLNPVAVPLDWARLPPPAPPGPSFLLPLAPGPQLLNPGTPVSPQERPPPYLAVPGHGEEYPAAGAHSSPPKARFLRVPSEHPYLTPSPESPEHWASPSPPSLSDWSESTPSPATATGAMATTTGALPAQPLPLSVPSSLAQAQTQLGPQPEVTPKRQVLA

[10] = small-molecule microarray binders of probe aEGFR, primary screen, biochemical, biotinylated probe, 635/667 nm fluorescence (AID 1097); settings: higher = more signal;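 further: probe is a biotinylated anti-EGFR antibody binding compounds printed on slides; score combines fluorescence near 667 nm and signal to noise of each spot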
[11] = test system: Plasmodium falciparum Sir2 (PF13_0152, Sir2A); assay: pfSir2 binders on small-molecule microarrays, primary screen, biochemical, small-molecule microarray, 635 nm fluorescence (AID 1098); settings: small-molecule microarray binding, fluorescence 635 nm; higher = more signal;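 further: score merges spot fluorescence intensity with its signal-to-noise ratio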
[12] = small-molecule microarray binders of probe aDKK1, primary screen, biochemical, biotinylated probe, 635/667 nm fluorescence (AID 1099); settings: higher = more signal;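 further: score merges 667nm spot fluorescence with signal to noise across triplicate slides; reference of the scale not given here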
[13] = small-molecule microarray binders of probe aCHRDL2, primary screen, biochemical, biotinylated probe, 635/667 nm fluorescence (AID 1100); settings: higher = more signal
[14] = splicing luciferase reporter signal modulators, primary screen, spliceosome inhibition project, cell-based, HEK293, splice +/- reporter (AID 1101); settings: luminescence, 24 h, higher = more signal, called active from +8 up or from −8 down;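 further: HEK293 cells carrying a splicing-competent luciferase reporter gene; test concentration not given here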
[15] = target: Fibroblast growth factor 10 (Homo sapiens) (UniProt O15520); assay: FGF10 binders on small-molecule microarrays, primary screen, biochemical, small-molecule microarray, 635 nm fluorescence (AID 1102); settings: FGF10 binding, fluorescence 635 nm, higher = more signal
Fibroblast growth factor 10 (Homo sapiens), sequence (O15520 whole entry, looked up): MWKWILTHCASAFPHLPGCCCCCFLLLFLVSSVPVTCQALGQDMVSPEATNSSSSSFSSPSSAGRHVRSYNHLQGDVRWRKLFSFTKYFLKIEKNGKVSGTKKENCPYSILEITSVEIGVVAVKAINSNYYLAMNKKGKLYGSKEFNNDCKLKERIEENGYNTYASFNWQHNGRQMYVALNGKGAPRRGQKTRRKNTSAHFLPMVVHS

[16] = test system: glycogen synthase kinase-3 (GSK3A per assay name; protocol says GSK3B); assay: GSK3 binders on small-molecule microarrays, primary screen, biochemical, small-molecule microarray, 635 nm fluorescence, GSK3A (AID 1103); settings: small-molecule microarray binding, fluorescence 635 nm; higher = more signal; further: the record names both GSK3A and GSK3B
[17] = target: Epidermal growth factor receptor (Homo sapiens) (UniProt P00533); assay: EGFR binders on small-molecule microarrays, primary screen, biochemical, small-molecule microarray, 635 nm fluorescence (AID 1104); settings: EGFR binding, higher = more signal;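 further: score merges 667 nm emission intensity with spot signal to noise over triplicate slides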
Epidermal growth factor receptor (Homo sapiens), sequence (P00533 whole entry, looked up): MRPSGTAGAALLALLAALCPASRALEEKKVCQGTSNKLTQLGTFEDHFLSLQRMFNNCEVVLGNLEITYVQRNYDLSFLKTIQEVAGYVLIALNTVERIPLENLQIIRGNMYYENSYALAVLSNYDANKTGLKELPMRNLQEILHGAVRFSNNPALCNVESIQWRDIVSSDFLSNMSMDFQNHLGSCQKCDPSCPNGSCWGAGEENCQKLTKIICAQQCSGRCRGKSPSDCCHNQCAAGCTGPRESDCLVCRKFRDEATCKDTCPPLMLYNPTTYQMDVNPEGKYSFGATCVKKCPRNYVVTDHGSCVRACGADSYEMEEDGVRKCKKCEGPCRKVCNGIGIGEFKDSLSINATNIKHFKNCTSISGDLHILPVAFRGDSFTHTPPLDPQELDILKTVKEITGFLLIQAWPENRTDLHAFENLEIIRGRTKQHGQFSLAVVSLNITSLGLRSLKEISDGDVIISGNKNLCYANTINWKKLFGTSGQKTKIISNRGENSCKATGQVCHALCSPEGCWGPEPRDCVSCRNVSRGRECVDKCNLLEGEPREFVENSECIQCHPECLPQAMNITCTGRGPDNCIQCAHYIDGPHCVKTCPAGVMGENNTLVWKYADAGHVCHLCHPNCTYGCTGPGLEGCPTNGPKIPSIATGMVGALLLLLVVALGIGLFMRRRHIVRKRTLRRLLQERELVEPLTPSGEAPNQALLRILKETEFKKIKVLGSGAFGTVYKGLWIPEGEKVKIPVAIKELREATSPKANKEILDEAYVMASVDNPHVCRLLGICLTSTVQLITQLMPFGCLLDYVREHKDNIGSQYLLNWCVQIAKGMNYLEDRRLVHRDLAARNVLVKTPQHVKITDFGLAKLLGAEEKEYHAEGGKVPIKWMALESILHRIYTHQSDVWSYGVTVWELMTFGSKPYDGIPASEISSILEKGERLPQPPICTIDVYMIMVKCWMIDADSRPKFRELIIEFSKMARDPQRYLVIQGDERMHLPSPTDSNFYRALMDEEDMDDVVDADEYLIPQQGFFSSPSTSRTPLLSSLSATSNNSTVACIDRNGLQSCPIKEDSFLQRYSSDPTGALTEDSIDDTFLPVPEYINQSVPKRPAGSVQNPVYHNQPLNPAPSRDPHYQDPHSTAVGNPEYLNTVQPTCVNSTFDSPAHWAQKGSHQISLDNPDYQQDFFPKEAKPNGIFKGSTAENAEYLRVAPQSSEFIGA

[18] = target: Follistatin-related protein 3 (Homo sapiens) (UniProt O95633); assay: FSTL3 binders on small-molecule microarrays, primary screen, biochemical, small-molecule microarray, 635 nm fluorescence (AID 1105); settings: FSTL3 binding, higher = more signal;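 further: score merges emission near 667 nm and signal to noise per printed spot across three slides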
Follistatin-related protein 3 (Homo sapiens), sequence (O95633 whole entry, looked up): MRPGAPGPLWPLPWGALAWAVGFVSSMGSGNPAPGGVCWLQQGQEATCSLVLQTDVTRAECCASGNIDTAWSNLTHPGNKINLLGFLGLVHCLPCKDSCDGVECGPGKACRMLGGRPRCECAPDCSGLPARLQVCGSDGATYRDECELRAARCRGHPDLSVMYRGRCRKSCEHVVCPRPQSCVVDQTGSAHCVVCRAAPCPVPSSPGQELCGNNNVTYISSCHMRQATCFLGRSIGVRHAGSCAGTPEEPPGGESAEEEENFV

[19] = target: Dickkopf-related protein 1 (Homo sapiens) (UniProt O94907); assay: DKK1 binders on small-molecule microarrays, primary screen, biochemical, small-molecule microarray, 635 nm fluorescence scan (AID 1106); settings: DKK1 binding, higher = more signal;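 further: score merges emission near 667 nm with signal to noise over three replicate slides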
Dickkopf-related protein 1 (Homo sapiens), sequence (O94907 whole entry, looked up): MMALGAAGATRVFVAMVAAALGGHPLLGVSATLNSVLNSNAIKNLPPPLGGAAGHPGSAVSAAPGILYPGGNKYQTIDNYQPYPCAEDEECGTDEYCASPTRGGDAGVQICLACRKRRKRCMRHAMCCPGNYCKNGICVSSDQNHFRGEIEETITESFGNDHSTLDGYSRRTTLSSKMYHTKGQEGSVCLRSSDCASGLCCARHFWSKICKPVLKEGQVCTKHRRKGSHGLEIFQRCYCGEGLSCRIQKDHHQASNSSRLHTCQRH

[20] = test system: Inhibin beta A chain (activin A); assay: INHBA (activin A) binders on microarrays, primary screen, biochemical, small-molecule microarray, 635 nm fluorescence scan (AID 1107); settings: small-molecule microarray binding, higher = more signal;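 further: mouse activin A protein probed at 4.33 µg/mL on printed slides; score merges bound-protein fluorescence near 667 nm with spot signal-to-noise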

CCCCN1CC=CC23O[C@@H]4C=CCCOC(=O)C4[C@H]2C(=O)N(C(C)CO)[C@@H]3C1=O (stereo not given in full)
composite z-score [1]: 0.275 and -0.575
z-score [2]: -0.601 (inactive) and 1.38 (inactive)
z-score [3]: -0.158 (inactive) and 1.52 (inactive)
z-score [4]: -0.164 (inactive) and 0.868 (inactive)
composite z-score [5]: 3.12 and -0.0307
z-score [6]: -0.164 (inactive) and 0.287 (inactive)
composite z-score [7]: -0.179 and -0.0421
composite z-score [8]: -0.72 and -0.244
composite z-score [9]: -0.391 and -0.4
composite z-score [10]: -0.221 and 0.0329
composite z-score [11]: 0.381 and 0.0105
composite z-score [12]: -0.286 and -0.221
composite z-score [13]: 0.473 and -0.194
z-score [14]: 0.856 (inactive) and -0.0825 (inactive)
composite z-score [15]: -0.346 and 0.232
composite z-score [16]: -0.662 and -0.551
composite z-score [17]: -0.683 and -0.191
composite z-score [18]: -0.934 and -0.0066
composite z-score [19]: -0.135 and 0.176
composite z-score [20]: 0.958 and 1.07

CC(CO)N1C(=O)[C@@H]2C3C(=O)OCCC=C[C@H]3OC23C=CCN(Cn2nnc4ccccc42)C(=O)[C@@H]13 (stereo not given in full)
composite z-score [1]: -0.414 and 0.262
z-score [2]: 1.52 (inactive) and -1.09 (inactive)
z-score [3]: 0.102 (inactive) and -0.115 (inactive)
z-score [4]: 0.73 (inactive) and -0.0895 (inactive)
composite z-score [5]: 0.145 and 3.01
z-score [6]: 0.775 (inactive) and -0.175 (inactive)
composite z-score [7]: -0.223 and -0.0882
composite z-score [8]: -1.78 and 0.0711
composite z-score [9]: -0.391 and 0.347
composite z-score [10]: -0.203 and -0.0828
composite z-score [11]: 1.07 and 1.47
composite z-score [12]: -0.26 and -0.125
composite z-score [13]: 0.683 and 0.303
z-score [14]: -0.0985 (inactive) and 0.148 (inactive)
composite z-score [15]: -0.914 and 0.715
composite z-score [16]: -1.38 and -0.212
composite z-score [17]: -1.56 and -0.105
composite z-score [18]: -1.68 and -0.219
composite z-score [19]: -2.03 and -0.18
composite z-score [20]: -0.785 and 0.234

CO[C@@H]1COC(=O)CC=C[C@H](C)[C@@H](NS(=O)(=O)c2ccc(C)cc2)COC(=O)CC=C[C@@H]1C
composite z-score [1]: 1.16 and 1.54
z-score [2]: 0.403 (inactive) and -0.552 (inactive)
z-score [3]: -0.733 (inactive) and -0.194 (inactive)
z-score [4]: 0.62 (inactive) and -1.52 (inactive)
composite z-score [5]: 0.633 and -0.853
z-score [6]: 0.56 (inactive) and 0.132 (inactive)
composite z-score [7]: -0.0785 and -0.186
composite z-score [8]: 1.27 and 1.31
composite z-score [9]: 0.634 and 0.525
composite z-score [10]: -0.115 and 0.0097
composite z-score [11]: 0.462 and 1.72
composite z-score [12]: -0.378 and -0.3
composite z-score [13]: -0.823 and -0.867
z-score [14]: -0.338 (inactive) and -0.57 (inactive)
composite z-score [15]: 0.819 and 0.365
composite z-score [16]: 0.875 and 0.415
composite z-score [17]: 0.858 and 0.943
composite z-score [18]: 1.32 and 1.4
composite z-score [19]: 0.597 and 1.3
composite z-score [20]: -0.113 and 1.32

C[N+](C)(C)CCCCNC(=O)[C@H]1C[C@H]2C(=O)N[C@@H](CCCC[N+](C)(C)C)C(=O)N2[C@H]1c1ccc(O)cc1
composite z-score [1]: 1.54 and 1.55
z-score [2]: 0.877 (inactive) and -0.0113 (inactive)
z-score [3]: 0.565 (inactive) and 0.352 (inactive)
z-score [4]: -1.16 (inactive) and -1.35 (inactive)
composite z-score [5]: -0.296 and -0.656
z-score [6]: -0.118 (inactive) and 0.0161 (inactive)
composite z-score [7]: -0.171 and -0.214
composite z-score [8]: 1.73 and 1.84
composite z-score [9]: 0.97 and 0.969
composite z-score [10]: 0.0338 and -0.127
composite z-score [11]: 1.3 and 1.94
composite z-score [12]: -0.237 and -0.18
composite z-score [13]: -0.904 and -0.983
z-score [14]: 0.411 (inactive) and -1.57 (inactive)
composite z-score [15]: 1.56 and 1.47
composite z-score [16]: 1.31 and 0.668
composite z-score [17]: 1.16 and 0.868
composite z-score [18]: 1.44 and 1.34
composite z-score [19]: 2.03 and 1.92
composite z-score [20]: 1.02 and 0.383

CCCCCN1CC=CC23O[C@@H]4C=CCCOC(=O)C4[C@H]2C(=O)N(C(C)CO)[C@@H]3C1=O (stereo not given in full)
composite z-score [1]: 0.432 and 0.967
z-score [2]: -0.772 (inactive) and 0.61 (inactive)
z-score [3]: -0.328 (inactive) and 0.278 (inactive)
z-score [4]: -1.48 (inactive) and 0.779 (inactive)
composite z-score [5]: 1.01 and 2.94
z-score [6]: 1.78 (inactive) and 1.58 (inactive)
composite z-score [7]: -0.401 and 0.157
composite z-score [8]: 0.157 and 0.362
composite z-score [9]: 0.311 and 0.388
composite z-score [10]: -0.386 and -0.253
composite z-score [11]: 1.83 and 0.878
composite z-score [12]: -1.21 and 0.263
composite z-score [13]: -0.532 and 0.779
z-score [14]: 0.691 (inactive) and 0.361 (inactive)
composite z-score [15]: 0.0253 and -0.6
composite z-score [16]: 0.375 and -0.449
composite z-score [17]: -0.655 and -0.706
composite z-score [18]: 0.164 and -0.32
composite z-score [19]: -0.057 and -0.695
composite z-score [20]: -0.131 and 0.537

CC(C)=NOCc1ccc(-c2cn([C@@H]3COC[C@H]3O)nn2)cc1
composite z-score [1]: -0.253
z-score [2]: 0.279 (inactive)
z-score [3]: 0.132 (inactive)
z-score [4]: -0.738 (inactive)
composite z-score [5]: 0.226
z-score [6]: 0.484 (inactive)
composite z-score [7]: 0.0434
composite z-score [8]: 0.485
composite z-score [9]: -0.328
composite z-score [10]: -0.0025
composite z-score [11]: -0.257
composite z-score [12]: -0.123
composite z-score [13]: -0.764
z-score [14]: 1.04 (inactive)
composite z-score [15]: 0.506
composite z-score [16]: 0.114
composite z-score [17]: 0.309
composite z-score [18]: 0.273
composite z-score [19]: 0.455
composite z-score [20]: 0.147

CO[C@@H]1C=CCC(=O)N2CCC[C@H]2C(=O)OC[C@H](C)C(=O)OC[C@H]1C
composite z-score [1]: 0.59
z-score [2]: 0.741 (inactive)
z-score [3]: -0.295 (inactive)
z-score [4]: -0.606 (inactive)
composite z-score [5]: -0.246
z-score [6]: 0.714 (inactive)
composite z-score [7]: -0.0693
composite z-score [8]: 1.41
composite z-score [9]: -0.13
composite z-score [10]: 0.163
composite z-score [11]: 0.517
composite z-score [12]: -0.33
composite z-score [13]: -0.966
z-score [14]: -0.25 (inactive)
composite z-score [15]: 0.243
composite z-score [16]: 0.396
composite z-score [17]: 0.612
composite z-score [18]: 0.875
composite z-score [19]: 1.26
composite z-score [20]: 0.358

O=C1C[C@]2(c3ccc([N+](=O)[O-])cc3)C(=O)N(Cc3ccccc3)c3cc(CO)ccc3[C@H]2N1C1CCCCC1
composite z-score [1]: 1.33 and 0.39
z-score [2]: -0.754 (inactive) and -0.363 (inactive)
z-score [3]: 0.31 (inactive) and -0.838 (inactive)
z-score [4]: -1.02 (inactive) and 3.78 (inactive)
composite z-score [5]: 2.21 and 1.14
z-score [6]: 0.245 (inactive) and 0.545 (inactive)
composite z-score [7]: -0.21 and 0.668
composite z-score [8]: 0.469 and 0.225
composite z-score [9]: 0.219 and 0.161
composite z-score [10]: -0.0828 and 0.805
composite z-score [11]: -0.179 and 0.678
composite z-score [12]: -0.153 and 1.26
composite z-score [13]: -0.0948 and 0.78
z-score [14]: 0.0261 (inactive) and -0.478 (inactive)
composite z-score [15]: -0.225 and 0.994
composite z-score [16]: 1.11 and -0.148
composite z-score [17]: 0.079 and 0.291
composite z-score [18]: 0.413 and -0.017
composite z-score [19]: -0.0921 and 0.434
composite z-score [20]: 0.4 and 0.359
